This passage reports percent of negative control (+Dex) and z-score results from PubChem BioAssay.

Structures are written as SMILES. Calls of active or inactive are those of the source. The rule behind the calls is not given here.

A short description of the experiment: altered dexamethasone sensitivity, NF-kB reporter, cell-based, luciferase, IL-1B stimulus (AID 624486).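 For percent of negative control (+Dex): 100% = mean signal of vehicle control wells on the plate.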 The settings on record: IL-1B + dexamethasone, luminescence; percent of negative control (+Dex): actives lie on both sides, concentration not given here; z-score: measured here: IL-1B alone, no Dex.
For the compound `Cn1cc(C2=C(c3cccnc3)C(=O)NC2=O)c2ccccc21`, the percent of negative control (+Dex) is 110% (inactive) and the z-score was -1.34.

Turning to `COc1cc[nH]c1C=C1C(=O)Nc2ccccc21`, the percent of negative control (+Dex) is 148% (active) and the z-score turned out to be 6.7.

As for `O=C1NC(=NCCc2cccs2)SC1=Cc1ccc2ncccc2c1`, the percent of negative control (+Dex) is 96% (inactive) and the z-score is -0.36.

Consider `COc1cc(F)c(F)cc1C(=O)c1cnc(NC2CCN(S(C)(=O)=O)CC2)nc1N`, for which the z-score is -1.08 and the percent of negative control (+Dex) is 79% (inactive).

With `COc1ccccc1CN=C1NC(=O)C(=Cc2ccc3ncccc3c2)S1`, the z-score was -0.71 and the percent of negative control (+Dex) was 91.5% (inactive).

For the compound `COc1cccc(C2=C(c3cn(C)c4cccc(OC)c34)C(=O)NC2=O)c1`, the percent of negative control (+Dex) was 99% (inactive) and the z-score is 0.35.

As to `Cn1cc(C2=C(Nc3ccccc3)C(=O)NC2=O)c2ccccc21`, the z-score came to 0.495 and the percent of negative control (+Dex) is 106% (inactive).

Take `Cn1cc(C2=C(c3ccccc3)C(=O)NC2=O)c2ccccc21`: the z-score is -0.33 and the percent of negative control (+Dex) is 96% (inactive).

`COc1ccc(CCN=C2NC(=O)C(=Cc3ccc4ncccc4c3)S2)cc1`: the z-score is 0.55 and the percent of negative control (+Dex) was 100% (inactive).

With `CC(=C1SC(=NCc2cccs2)NC1=O)c1ccc2ncccc2c1`, the z-score was -0.085 and the percent of negative control (+Dex) is 92.5% (inactive).

With `COc1ccccc1CCN=C1NC(=O)C(=Cc2ccc3ncccc3c2)S1`, the percent of negative control (+Dex) is 90.5% (inactive) and the z-score was -0.58.

`COc1cc[nH]c1C=C1C(=O)Nc2ccc(F)c(C#CC3(O)CCOCC3)c21`: the percent of negative control (+Dex) is 122% (inactive) and the z-score is -1.81.

Regarding `Cn1cc(C2=C(c3c4n(c5ccccc35)CCCC4)C(=O)NC2=O)c2ccccc21`, the z-score turned out to be 0.55 and the percent of negative control (+Dex) was 100% (inactive).

On to `O=[N+]([O-])c1ccc2c(c1)C(c1ccccc1Cl)=Nc1c(n[nH]c1-c1cccnc1)N2`, for which the percent of negative control (+Dex) is 102% (inactive) and the z-score was -0.45.
